Laboratory results published in PubChem BioAssay AID1159580 (chemical genetic matrix, 2015).
Out of some 5,500 compounds screened, about 2,000 (36%) were called active. About 18% were inconclusive and are not listed. Rule as the data show it: active = normalized growth mostly below about 0.91 (no sharp cut-off); inconclusive = no clear call, values can overlap the other calls; inactive = mostly above about 0.92. The list shows a part of the results.

Assay: chemical genetic growth profiling, strain panel (AID 1159580);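 also: tested at 20 µM; growth read once vehicle control cultures reached saturation at 30 °C; 1 = growth at the plate median or of vehicle wells; lower values mean less growth of the strain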
Settings: S. cerevisiae deletion strains, growth OD

Measured: normalized growth

COC(=O)c1cc(=O)c(O)c2c(O)c(O)ccc2c1
inactive: locus YKL160W, strain elf1, hits give low values 1.01 | locus YKR026C, strain gcn3, hits give low values 0.961 | locus YKR091W, strain srl3, hits give low values 0.994 | locus YLL001W, strain dnm1, hits give low values 0.99 | locus YLL026W, hits give low values 0.994 | locus YLL041C, strain sdh2, hits give low values 0.999 | locus YLR027C, strain aat2, hits give low values 0.996 | locus YLR102C, strain apc9, hits give low values 0.966 | locus YLR221C, strain rsa3, hits give low values 0.97 | locus YLR258W, strain gsy2, hits give low values 0.996 | locus YLR320W, strain mms22, hits give low values 0.984 | locus YLR342W, strain FKS1, hits give low values 0.978 | locus YLR357W, strain rsc2, hits give low values 0.925 | locus YLR370C, strain arc18, hits give low values 0.999 | locus YLR384C, strain iki3, hits give low values 0.995 | locus YML120C, strain ndi1, hits give low values 0.997 | locus YML124C, strain tub3, hits give low values 0.952 | locus YMR078C, strain ctf18, hits give low values 0.943 | locus YMR125W, strain sto1, hits give low values 0.989 | locus YMR129W, hits give low values 0.988 | locus YMR205C, strain PFK2, hits give low values 0.987 | locus YMR231W, strain pep5, hits give low values 0.995 | locus YNL071W, strain lat1, hits give low values 1.02 | locus YNL209W, strain ssb2, hits give low values 0.99 | locus YNL248C, strain rpa49, hits give low values 0.99 | locus YNL307C, strain MCK1, hits give low values 0.953 | locus YNL322C, strain KRE1 (second series), hits give low values 0.967 | locus YNR049C, strain mso1, hits give low values 0.998 | locus YOL012C, strain htz1 0.795 | locus YOR001W, strain rrp6, hits give low values 0.985 | locus YOR070C, strain gyp1, hits give low values 0.995 | locus YOR080W, strain dia2, hits give low values 0.983 | locus YOR083W, strain WHI5, hits give low values 1 | locus YOR106W, strain vam3, hits give low values 0.966 | locus YOR265W, strain rbl2, hits give low values 0.994 | locus YOR270C, strain vph1, hits give low values 1.04 | locus YOR290C, strain snf2, hits give low values 0.94 | locus YOR316C, strain cot1, hits give low values 0.952 | locus YPL051W, strain arl3, hits give low values 0.982 | locus YPL078C, strain atp4, hits give low values 1.02 | locus YPL106C, strain sse1, hits give low values 0.965 | locus YPL240C, strain hsp82, hits give low values 0.978 | locus YPL241C, strain CIN2, hits give low values 0.943 | locus YPR119W, strain clb2, hits give low values 0.94
active: locus YJR043C, strain POL32, hits give low values 0.709 | locus YJR066W, strain TOR1, hits give low values 0.556 | locus YKL009W, strain mrt4, hits give low values 0.773 | locus YKL068W, hits give low values 0.808 | locus YKL085W, strain MDH1 (second series), hits give low values 0.793 | locus YKL085W, strain MDH1, hits give low values 0.793 | locus YKL190W, strain CNB1, hits give low values 0.593 | locus YKR001C, strain vps1, hits give low values 0.764 | locus YLR039C, strain RIC1, hits give low values 0.354 | locus YLR058C, strain SHM2, hits give low values 0.696 | locus YLR113W, strain HOG1, hits give low values 0.795 | locus YLR262C, strain YPT6 (second series), hits give low values 0.847 | locus YLR268W, strain sec22, hits give low values 0.707 | locus YLR342W, strain FKS1 (second series), hits give low values 0.569 | locus YLR371W, strain rom2, hits give low values 0.781 | locus YLR418C, strain cdc73, hits give low values 0.629 | locus YML016C, strain PPZ1, hits give low values 0.771 | locus YML032C, strain rad52, hits give low values 0.73 | locus YMR058W, strain fet3, hits give low values 0.89 | locus YMR223W, strain ubp8, hits give low values 0.818 | locus YMR263W, strain SAP30, hits give low values 0.882 | locus YMR307W, strain GAS1, hits give low values 0.477 | locus YNL067W, strain RPL9B, hits give low values 0.745 | locus YNL153C, strain GIM3, hits give low values 0.841 | locus YNL183C, strain NPR1, hits give low values 0.643 | locus YNL233W, strain BNI4, hits give low values 0.678 | locus YNL250W, strain rad50, hits give low values 0.62 | locus YNL271C, strain bni1, hits give low values 0.731 | locus YNL298W, strain CLA4, hits give low values 0.725 | locus YNL322C, strain KRE1, hits give low values 0.638 | locus YNR052C, strain pop2, hits give low values 0.7 | locus YOL006C, strain TOP1, hits give low values 0.326 | locus YOL147C, strain pex11, hits give low values 0.91 | locus YOR061W, strain CKA2, hits give low values 0.664 | locus YOR069W, strain VPS5, hits give low values 0.796 | locus YOR136W, strain idh2, hits give low values 0.869 | locus YOR144C, strain elg1, hits give low values 0.822 | locus YOR184W, strain ser1, hits give low values 0.801 | locus YOR231W, strain MKK1, hits give low values 0.672 | locus YPL256C, strain CLN2, hits give low values 0.787 | locus YPR141C, strain kar3, hits give low values 0.777 | locus YPR163C, strain tif3, hits give low values 0.832 | locus YPR167C, strain met16, hits give low values 0.802 | strain wtn01, hits give low values 0.785
